# Compound activity deposited in PubChem BioAssay by National Center for Advancing Translational Sciences (NCATS).
# aSyn rescue: rescues yeast growth from alpha-synuclein toxicity; Yeast expressing alpha-synuclein, growth rescue, BacTiter-Glo, 24 h; Potency, µM (titrated, usually from 46.1 µM), usual class: activators; actives 0.14% (n = 370,000); AID 652106; also: nearly all actives have a fitted effect of over 65% in size
#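 Rescue of yeast growth: cells expressing toxic alpha-synuclein, induced in galactose at OD600 0.02, incubated with compound 24 h at 30 C. ATP luminescence quantified growth; inhibitors of toxicity appear as activators.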
# FUS suppressor: rescues growth of FUS-expressing yeast. S. cerevisiae FUS-expressing, growth rescue, OD600, 24 h. actives 0.24% (n = 390,000). Potency, µM (titrated, usually from 76.6 µM), usual class: activators; also: nearly all actives have a fitted effect of over 55% in size
#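 Read-out: OD at 600 nm after 24hr at 30C, reporting rescue of FUS-induced yeast toxicity. Cells at OD 0.005 in galactose (2%) minimal medium; compounds tested in a dilution series; CP55940 titration from 92uM final as control.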
# Abeta yeast res: restores growth of yeast expressing A-beta42 peptide. Potency, µM (titrated, usually from 46.1 µM), actives largely listed as activators. AID 1347071. actives 0.063% (n = 410,000). yeast expressing A-beta42, growth rescue, OD600, 48 h; response scale: 0% DMSO, 100% iron-clioquinol control; also: nearly all actives have a fitted effect of over 55% in size
#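 Growth rescue measured by 600 nm absorbance after 48 h yeast culture at 30 C with compound. Values normalized between DMSO and an equimolar ferric chloride plus clioquinol control.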
# TDP43 rescue: rescues yeast growth from TDP-43 toxicity | TDP-43 expressing yeast growth rescue, BacTiter-Glo, 24 h | Potency, µM (series often up to 46.1 µM), most hits filed as activators | actives 1.8% (n = 410,000) | AID 652104; also: nearly all actives have a fitted effect of over 50% in size
#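 Galactose-induced TDP-43 yeast, OD600=0.02, compound pinned; 24 hr, 30 deg C; BacTiter-Glo luminescence for growth. Inhibitors of TDP-43 toxicity read as activators.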
# pAkt inh: Akt phosphorylation inhibition. Neuro2A IGF-stimulated pAkt S473 HTRF, 20 min; stronger effect = lower value. activity change, % for hits at 50 µM. actives 0.32% (n = 360,000). AID 651550; in the data active = activity change below about -80%; inconclusive = mostly about -51% to -80%
#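 Neuro2A cells (4,500/well, DMEM with 0.5% FBS) were treated with compound at a single 50 µM final concentration, stimulated with 6 nM IGF for 20 min at 37 °C, and lysed. Phospho-Akt Ser473 was read by HTRF as 665/615 ratio ×10^4.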
# Numbers stand for hits; – = inactive; ? = inconclusive; · = no result shown; [ ] = another dose, or the depositor's remark. Compounds with a hit are over-represented: about 2.3% of the library has one in this group of screens. Unless noted, calls follow the shape of the dose curve; as a rule, active = well fitted curve in the direction sought with a large enough effect; inconclusive = small, poorly fitted or top-dose-only effect, or another doubt; inactive = no such curve, though single readings can be large; an effect the other way counts as inactive or inconclusive.
SMILES,aSyn rescue,FUS suppressor,Abeta yeast res,TDP43 rescue,pAkt inh
COc1ccc(NC(=O)CCCSc2nc(-c3ccco3)cc(C(F)(F)F)n2)c(OC)c1,·,–,–,–,·
COc1ccc(Nc2cnn(-c3nc4ccccc4s3)c(=O)c2Cl)cc1,–,·,–,8.9µM,–
COc1ccc(N2CCN(C(=O)C3CCN(S(=O)(=O)c4cccc5nonc45)CC3)CC2)cc1,·,–,–,–,·
COc1ccc([N+](=O)[O-])c(C=CC(=O)c2ccccn2)c1,20µM,–,–,2.82µM,–
O=C(O)c1ccc(CN2C(=O)CSC2=S)cc1,12.6µM,–,–,17.8µM,–
C=CCC[C@@H](Cc1ccc(F)cc1)C(=O)OC[C@H]1CCCN1C(=O)[C@@H](CC=C)CC(=O)N[C@H](CO)Cc1ccccc1,–,?,–,–,–
Cc1ccc(C(=O)NC2CCSC2=O)cc1 (centres undefined),–,–,–,–,–
CCn1cc(S(=O)(=O)c2cc(C)cc(C)c2)c(=O)c2cc(F)c(N3CCC(C)CC3)cc21,·,–,–,–,·
O=C(NCc1ccc(F)cc1)c1cc(C2CCCN(C(=O)CCCc3ccccc3)C2)on1 (centres undefined),–,?,–,18µM,–
CCC(C(=O)N1CCN(c2cc(Cl)ccc2C)CC1)n1nc(C)n2c(cc3occc32)c1=O (centres undefined),·,?,–,–,·
CC(C)c1cc(C(C)C)c(S(=O)(=O)NC(c2ccccn2)C23CC2C3)c(C(C)C)c1 (centres undefined),?,?,–,22µM,–
Cn1c(C(=O)NCc2ccc(F)cc2)cc2cc(S(=O)(=O)N3CCCCC3)ccc21,·,–,–,–,·
CCCn1c2ccccc2c2cnn(CC(=O)NCc3ccc(OC)cc3)c(=O)c21,·,–,–,?,·
COc1ccc(C2(c3ccc(OC)cc3)NC(=O)N(CC(=O)NC3(C#N)CCCCC3)C2=O)cc1,–[1.84 µM],14µM,–,–,–
CCN(Cc1ccccc1)S(=O)(=O)c1ccc2c(c1)CC(C)N2C(=O)C1CCC1 (centres undefined),·,–,–,?,·
COc1ccc(-c2nc(C)c(CCNC(=O)c3ccccc3Br)s2)cc1OC,·,–,–,11µM,·
CNC(=S)N/N=C(\C)c1ccc(Cl)s1,–,–,?,14µM,–
CCOc1ccc(/C=N/NC(=S)NC2CC3C=CC2C3)cc1 (centres undefined),–,–,7.9µM,–,–
N#Cc1ccc(C2=CC(=O)C[C@H](c3ccc4c(c3)OCO4)C2)cc1,–,?,–,17.8µM,–
CCN(C(=O)COC(=O)c1ccc(Sc2ncn[nH]2)c([N+](=O)[O-])c1)c1ccccc1C,·,–,·,·,·
CCn1c(=O)c2sccc2n2c(CCC(=O)Nc3ccc(C(C)C)cc3)nnc12,·,–,–,–,·
Cc1nc2c3ccccc3nc(NNC(=O)CCC(=O)N3CCN(c4cccc(C(F)(F)F)c4)CC3)n2n1,·,?,–,–,·
CCOC(=O)c1c(C)n(C)c2ccc(OCC(O)CN3CCCCCC3)cc12 (centres undefined),–,–,–,–,–
COCCNC(=O)/C(C#N)=C/c1ccccc1Br,–,–,–,22.4µM,–
COC(=O)c1sc(NC(=O)COc2c(C)cccc2C)nc1C,–,–,–,20µM,–
SMILES,aSyn rescue,FUS suppressor,Abeta yeast res,TDP43 rescue,pAkt inh
Cc1ccc2c(c1)C(c1ccccc1)N(C(=O)Cc1ccc(F)cc1)CC(=O)N2 (centres undefined),·,–,–,–,·
COc1ccc(-c2nn3c(=O)cc(CN4CCN(S(=O)(=O)c5ccc(C)cc5)CC4)nc3s2)cc1,·,–,–,–,·
Cc1ccc(OCC(=O)Nc2c(C(=O)c3ccc(Cl)cc3)oc3ccccc23)cc1C,·,–,–,–,·
Nc1cc2c(cc1Cl)-c1ccccc1C2,–,·,–,13µM,–
COC(=O)c1ccc2[nH]c(C3(O)CCCCC3)c(C)c2c1,–,–,–,17.8µM,–
Cc1nc2c(-c3ccccc3)c(C)nn2c(C)c1CCC(=O)N1CCN(c2ccc(F)cc2)CC1,·,–,–,14µM,·
O=c1cc(CNc2ccc(Br)cc2)nc2sccn12,?,·,–,20µM,–
CCOc1ccc(NC(=O)c2ccc3c(SCC(=O)O)c4c(nc3c2)CCC4)cc1,·,–,–,–,·
O=C(CSc1nc2cc(Cl)ccc2s1)NCC1CCCO1 (centres undefined),–,–,–,20µM,–
CCCOc1ccc(C2=NC(c3ccc(F)cc3)=Nc3ccc(OC)cc3N2)cc1,·,?,–,–,·
COc1cccc(C(O)c2nc(-c3ccccc3OC)cs2)c1 (centres undefined),?,–,–,22.4µM,–
COc1cccc(C(O)c2nc(-c3ccccc3C)cs2)c1 (centres undefined),–,–,–,?,–
CCc1ccc(-c2cc(C)no2)cc1S(=O)(=O)Nc1ccc(Cl)cn1,–,–,–,–,–
O=Cc1ccc(OC(=O)/C=C/c2ccccc2)cc1,–,–,–,17.8µM,–
CCN(CCN(C)Cl)/[N+]([O-])=N/Oc1ccc([N+](=O)[O-])cc1[N+](=O)[O-],–,·,·,·,·
COc1cccc(-c2csc(N3CCN(C(=O)Nc4ccccc4OC)CC3)n2)c1,–,–,–,–,–
Cc1ccc(S(=O)(=O)NC(=O)COc2ccccc2C)c(C)c1,–,·,–,17.8µM,–
CCOC(=O)C1CCN(c2ncnc3c2[nH]c2cccc(OC)c23)CC1,–,22.4µM,–,–,–
CC(=O)Nc1ccc(NC(=O)CCc2c(C)nc3c(c(C)nn3-c3ccc(C)cc3)c2C)cc1,·,–,–,–,·
CCOc1ccc(S(=O)(=O)N2CCN(c3cc(Cl)ccc3Cl)CC2)c2ccccc12,–,–,–,–,·
Cn1c(-c2ccc(S(=O)(=O)N3CCCC3)cc2)csc1=Nc1ccc(Cl)c(Cl)c1,·,–,–,?,·
Clc1cc(Sc2ccc(Br)cc2)nnc1-c1ccccc1,–,–,–,5.01µM,–
Cc1cc(Cl)ccc1NS(=O)(=O)c1ccc2c(c1)CCN2S(C)(=O)=O,·,–,–,?,·
COc1ccc(N2C(=O)CS(=O)(=O)C23C(=O)N(Cc2ccccc2F)c2ccccc23)cc1Cl (centres undefined),–,–,–,–,·
CC(C)(C)c1ccc(C(=O)NCC(c2cccs2)S(=O)(=O)c2ccc(F)cc2)cc1 (centres undefined),·,35.5µM,–,?,·
CCC(C(=O)Nc1cc(OC)cc(OC)c1)n1nc(-c2ccc(C)c(C)c2)ccc1=O (centres undefined),·,?,?,28.2µM,·
Oc1ccc(CNc2ccccc2Br)c2cccnc12,·,18µM,·,·,·
CCCCNc1c(-c2ccc(OC)c(Sc3ccc(OC)cc3)c2)nc2cnccn12,–,?,–,31.6µM,–
Cn1c(=O)c2cc(C(=O)NC3CCCCCC3)sc2c2ccccc21,·,–,–,–,·
